Experimental data as given in PubChem BioAssay (Tox21).
Results filed as inconclusive are left out. Activity calls are given as the source filed them. Calls follow the shape of the dose curve; as a rule, active = well fitted curve in the direction sought with a large enough effect in the repeat runs; inconclusive = weak or mixed curves; inactive = no such curve, though single readings can be large; an effect the other way counts as inactive or inconclusive.

Legend:
[1] = A CellTox Green Cytotoxicity Assay to monitor cytotoxicity in HEK293 cells - 40 hour (AID 1224871); also: nearly all actives have a fitted effect of over 45% in size
Outline: (§1)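 Cytotoxicity was tracked continuously in HEK293 cells by a DNA-binding dye excluded from viable cells. Compounds were transferred in DMSO 5 h after seeding; fluorescence was recorded at intervals up to 40 h.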

[2] = qHTS RealTime-Glo MT Cell Viability Assay in HEK293 cells - 16 hour (AID 1224872); also: top concentration of the series differs between compounds; nearly all actives have a fitted effect of over 50% in size
Outline: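 Nonlytic real-time viability readout: viable cells convert prosubstrate to NanoLuc substrate, giving luminescence proportional to live cell number. HEK293, 600 cells/well, compound added after 5 h, continuous culture at 37 C.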

[3] = qHTS RealTime-Glo MT Cell Viability Assay in HepG2 cells - 8 hour (AID 1224873); also: nearly all actives have a fitted effect of over 55% in size
Outline: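 HepG2 cells (600/well) mixed with RealTime-Glo MT reagent, settled 5 h at 37 C/5% CO2 before compound addition. Nonlytic NanoLuc luminescence from viable-cell prosubstrate reduction read repeatedly during 40 h treatment at 37 C.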

[4] = qHTS RealTime-Glo MT Cell Viability Assay in HEK293 cells - 40 hour (AID 1224874); details: RealTime-Glo luminescence; max response: hits give low values; also: nearly all actives have a fitted effect of over 50% in size
Outline: (§2)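 Nonlytic bioluminescent viability monitoring. HEK293 at 600 cells/well with reagent; 5 h settle; compound transfer by pintool; plates held at 37 C and read at set time points.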

[5] = A CellTox Green Cytotoxicity Assay to monitor cytotoxicity in HEK293 cells - 24 hour (AID 1224875); also: series mostly up to about 77 µM; nearly all actives have a fitted effect of over 45% in size
Outline: as §1

[6] = A CellTox Green Cytotoxicity Assay to monitor cytotoxicity in HepG2 cells - 16 hour (AID 1224876); also: nearly all actives have a fitted effect of over 45% in size
Outline: (§3)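 Real-time, homogeneous cytotoxicity readout: dead-cell DNA staining by CellTox Green in HepG2 monolayers, fluorescence measured at timed intervals up to 40 h of continuous compound exposure.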

[7] = qHTS RealTime-Glo MT Cell Viability Assay in HepG2 cells - 32 hour (AID 1224877); also: nearly all actives have a fitted effect of over 55% in size
Outline: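 Luminescence read-out: viable HepG2 cells reduce a prosubstrate to a NanoLuc substrate, giving a signal proportional to live cell number. Reads taken at 0, 8, 16, 24, 32 and 40 h of compound exposure at 37 C.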

[8] = A CellTox Green Cytotoxicity Assay to monitor cytotoxicity in HepG2 cells - 24 hour (AID 1224878); also: nearly all actives have a fitted effect of over 45% in size
Outline: as §3

[9] = A CellTox Green Cytotoxicity Assay to monitor cytotoxicity in HepG2 cells - 40 hour (AID 1224879); also: nearly all actives have a fitted effect of over 40% in size
Outline: as §3

[10] = qHTS RealTime-Glo MT Cell Viability Assay in HEK293 cells - 0 hour (AID 1224880)
Outline: as §2
% is scaled to controls: 0 for no effect and ±100 for the full control effect.

C=CC(=O)NC(C)C
inactive: Potency [1] | Potency [2] | Potency [3] | max response [4] 9.7% | Potency [5] | Potency [6] | Potency [7] | Potency [8] | Potency [9] | Potency [10]

CC(=O)OCC(C)C
inactive: Potency [1] | Potency [2] | Potency [3] | max response [4] 1.5% | Potency [5] | Potency [6] | Potency [7] | Potency [8] | Potency [9] | Potency [10]

O=P(O)(O)Oc1ccccc1
inactive: Potency [1] | Potency [2] | Potency [3] | max response [4] 12.9% | Potency [5] | Potency [6] | Potency [7] | Potency [8] | Potency [9] | Potency [10]

CC(C)C(=O)OCCOc1ccccc1
inactive: Potency [1] | Potency [2] | Potency [3] | max response [4] 2.62% | Potency [5] | Potency [6] | Potency [7] | Potency [8] | Potency [9] | Potency [10]

CCCCCCCCCCCCCCCC(=O)OCC
inactive: Potency [1] | Potency [2] | Potency [3] | max response [4] 0.513% | Potency [5] | Potency [6] | Potency [7] | Potency [8] | Potency [9] | Potency [10]

CCCCOC(=O)CCCCC(=O)OCCCC
inactive: Potency [1] | Potency [2] | Potency [3] | max response [4] 0.321% | Potency [5] | Potency [6] | Potency [7] | Potency [8] | Potency [9] | Potency [10]

O=C1OC[C@H](Cc2cccc(O)c2)[C@H]1Cc1cccc(O)c1
inactive: Potency [1] | Potency [2] | Potency [3] | max response [4] -19.7% | Potency [5] | Potency [6] | Potency [7] | Potency [8] | Potency [9] | Potency [10]

CC(C)CC(O)CC(C)C
inactive: Potency [1] | Potency [2] | Potency [3] | max response [4] 2.3% | Potency [5] | Potency [6] | Potency [7] | Potency [8] | Potency [9] | Potency [10]

CC(=O)OCC1=C(C(=O)O)N2C(=O)[C@@H](NC(=O)CSc3ccncc3)[C@H]2SC1
inactive: Potency [1] | Potency [2] | Potency [3] | max response [4] 5.21% | Potency [5] | Potency [6] | Potency [7] | Potency [8] | Potency [9] | Potency [10]

SCCc1cnccn1
inactive: Potency [1] | Potency [2] | Potency [3] | max response [4] 10.1% | Potency [5] | Potency [6] | Potency [7] | Potency [8] | Potency [9] | Potency [10]

Cc1cccc2sc(N)nc12
inactive: Potency [1] | Potency [2] | Potency [3] | max response [4] 25.1% | Potency [5] | Potency [6] | Potency [7] | Potency [8] | Potency [9] | Potency [10]

ClC1=C(Cl)C1(Cl)Cl
inactive: Potency [1] | Potency [2] | Potency [3] | max response [4] -7.96% | Potency [5] | Potency [6] | Potency [7] | Potency [8] | Potency [9] | Potency [10]

NC(=O)c1ccccc1[N+](=O)[O-]
inactive: Potency [1] | Potency [2] | Potency [3] | max response [4] 13.7% | Potency [5] | Potency [6] | Potency [7] | Potency [8] | Potency [9] | Potency [10]

Nc1nc(-c2ccc([N+](=O)[O-])cc2)cs1
inactive: Potency [1] | Potency [2] | Potency [3] | max response [4] -14.1% | Potency [5] | Potency [6] | Potency [7] | Potency [8] | Potency [9] | Potency [10]

CC1=CC[C@@]23C[C@@H]1C(C)(C)[C@@H]2CC[C@H]3C
inactive: Potency [1] | Potency [2] | Potency [3] | max response [4] 1.49% | Potency [5] | Potency [6] | Potency [7]

Cc1ccc(Cl)cc1N
inactive: Potency [1] | Potency [2] | Potency [3] | max response [4] 4.39% | Potency [5] | Potency [6] | Potency [7] | Potency [8] | Potency [9] | Potency [10]

CCN(CC)CC(=O)Nc1c(C)cccc1C(=O)OC
inactive: Potency [1] | Potency [2] | Potency [3] | max response [4] 0.513% | Potency [5] | Potency [6] | Potency [7] | Potency [8] | Potency [9] | Potency [10]

CCC(C)(C)C(=O)O
inactive: Potency [1] | Potency [2] | Potency [3] | max response [4] -0.784% | Potency [5] | Potency [6] | Potency [7] | Potency [8] | Potency [9] | Potency [10]

CC(C)OC(=O)c1ccccc1C(=O)OC(C)C
inactive: Potency [1] | Potency [2] | Potency [3] | max response [4] -14% | Potency [5] | Potency [6] | Potency [7] | Potency [8] | Potency [9] | Potency [10]

CCCCCCC(O)CCCCCCCCCCC(=O)OC (configuration not stated)
inactive: Potency [1] | Potency [2] | Potency [3] | max response [4] -16.2% | Potency [5] | Potency [6] | Potency [7] | Potency [8] | Potency [9] | Potency [10]

O=c1[nH]c2cc(C(F)(F)F)c(N3CCOCC3)cc2n(CP(=O)(O)O)c1=O
inactive: Potency [1] | Potency [2] | Potency [3] | max response [4] 8.28% | Potency [5] | Potency [6] | Potency [7] | Potency [8] | Potency [9] | Potency [10]

Nc1ccn([C@H]2CS[C@@H](CO)O2)c(=O)n1
inactive: Potency [1] | Potency [2] | Potency [3] | max response [4] -7.77% | Potency [5] | Potency [6] | Potency [7] | Potency [8] | Potency [9] | Potency [10]

O=C(c1ccccc1)c1ccc(O)cc1
inactive: Potency [1] | Potency [2] | Potency [3] | max response [4] -20.1% | Potency [5] | Potency [6] | Potency [7] | Potency [8] | Potency [9] | Potency [10]
